Screens deposited in PubChem BioAssay by National Center for Advancing Translational Sciences (NCATS).
HT1080-NT tox: qHTS for induction of synthetic lethality in tumor cells producing 2HG: qHTS for the HT-1080-NT fibrosarcoma cell line; HT-1080-NT fibrosarcoma viability, CellTiter-Glo ATP luminescence, 48 h; Potency, µM (top dose mostly 46.1 µM), actives largely listed as cytotoxic; actives 1.6% (n = 360,000); AID 686970, 2013;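 further: NT is the 2HG producing partner of a matched IDH1 knockdown line; nearly all actives have a fitted effect of over 55% in size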
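Viability by CellTiter-Glo luminescence after 48 h compound exposure at 37C of HT-1080-NT cells (750/well, RPMI, 5% FBS). % activity scaled between DMSO wells and medium-only wells, then curve-fitted and categorized by curve class.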
IL1B secr inh: qHTS for Inhibitors of Inflammasome Signaling: IL-1-beta AlphaLISA Primary Screen | THP-1 LPS/ATP IL-1B secretion, AlphaLISA, 16 h; stronger effect = lower value | actives 4.7% (n = 360,000) | activity change, % at 57.5 µM | AID 743279, 2014; in the data active means activity change below about -50%; inconclusive means mostly about -30% to -49%
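Secreted IL-1B measured by AlphaLISA bead assay after 16 h compound exposure of THP-1 cells; compounds (final up to 57.5 uM) added 1 h before LPS (250 ng/mL) and ATP (1.25 mM) stimulation; lower signal means less secretion.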
ELG1 DNA repair: qHTS screen for small molecules that inhibit ELG1-dependent DNA repair in human embryonic kidney (HEK293T) cells expressing luciferase-tagged ELG1; HEK293T ELG1-luciferase reporter, luminescence, 16 h; DNA damage induced by 5-fluorouridine; Potency, µM (highest dose often 46.1 µM), hits mostly inhibitors; actives 2.3% (n = 330,000); AID 504467, 2011; further: nearly all actives have a fitted effect of over 55% in size
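Reporter activity after DNA damage by 5-fluorouridine is monitored. Compound-treated cells incubate 16 hr at 37 °C, then ONE-Glo is added for 30 min before luminescence reading.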
DT40 TDP1 CPT: qHTS for Inhibitors of human tyrosyl-DNA phosphodiesterase 1 (TDP1): qHTS in cells in presence of CPT. AID 686979, 2013. chicken DT40 Tdp1-/-;hTDP1 cells + 20 nM CPT, ATP luminescence, 48 h. actives 12% (n = 420,000). Potency, µM (doses to about 46.2 µM), usual class: inhibitors; further: nearly all actives have a fitted effect of over 55% in size
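Cell growth measured by CellTiter-Glo luminescence after a minimum 48 h, 37 C compound exposure with 20 nM CPT in Tdp1-knockout DT40 cells stably expressing hTDP1, seeded 400/well; qHTS titration format.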
HT1080 IDH1KD tx: qHTS for induction of synthetic lethality in tumor cells producing 2HG: qHTS for the HT-1080-IDH1KD cell line | AID 686971, 2013 | Potency, µM (series often up to 46.1 µM), most hits filed as cytotoxic | HT-1080 IDH1 knockdown viability, ATP luminescence, 48 h | actives 2% (n = 360,000)
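In this qHTS, HT-1080 cells depleted of IDH1 are exposed for 48 h at 37 °C to compound titrations. Toxicity is scored from CellTiter-Glo luminescence, with DMSO as full viability and medium alone as none.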
DT40 TDP1 no CPT: qHTS for Inhibitors of human tyrosyl-DNA phosphodiesterase 1 (TDP1): qHTS in cells in absence of CPT; DT40 Tdp1-/- hTDP1 cells, no CPT, ATP luminescence, 48 h; Potency, µM (top dose mostly 46.2 µM), usual class: inhibitors; AID 686978, 2013; actives 15% (n = 420,000); further: nearly all actives have a fitted effect of over 55% in size
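Compound effects on proliferation are scored in DT40 Tdp1-/-;hTDP1 cells in the absence of CPT. ATP levels (CellTiter-Glo luminescence) are recorded after a ≥48 hr, 37 °C incubation.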
Each line names hits and unclear results; the compound was inactive in the other large screens. Sampled rows, rich in hits. Any-hit rate of the full collection: about 19%. Unless noted, the call rests on the fitted dose curve; in most records, active means well fitted curve in the direction sought with a large enough effect; inconclusive means small, poorly fitted or top-dose-only effect, or another doubt; inactive means no such curve, though single readings can be large; an effect the other way counts as inactive or inconclusive.

Cc1ccc(OCCNC(=O)CCc2ccccc2)cc1C	none (no result: ELG1 DNA repair)
Cc1ccc(NC(=S)N2CCC(c3nc4ccccc4s3)CC2)cc1C	HT1080-NT tox inconclusive, IL1B secr inh -65, DT40 TDP1 CPT inconclusive, DT40 TDP1 no CPT inconclusive
Cc1ccccc1NS(=O)(=O)c1ccc(C(=O)N2CCC2)cc1	DT40 TDP1 no CPT inconclusive
COc1cccc(NC(=O)CSc2nc(=O)n(Cc3ccncc3)c3c2CCC3)c1	none (no result: HT1080-NT tox, IL1B secr inh, ELG1 DNA repair, HT1080 IDH1KD tx)
CC(C)(C)c1sc(N)nc1-c1ccccc1	HT1080-NT tox inconclusive, IL1B secr inh -102 (no result: ELG1 DNA repair)
Cc1csc(NC(=O)c2cccn2C)n1	HT1080-NT tox inconclusive, ELG1 DNA repair inconclusive, DT40 TDP1 no CPT inconclusive
COc1cc(F)cc(-c2ccc3c(c2)c(-c2cccs2)c(-c2cc(OC)cc(OC)c2)n3C)c1	DT40 TDP1 CPT 18µM, DT40 TDP1 no CPT 23µM
CCOc1ccc(N2C(=O)CC(Sc3nc(CC(C)C)ccc3C#N)C2=O)cc1 (stereo unspecified)	DT40 TDP1 CPT 23.1µM, DT40 TDP1 no CPT inconclusive
Cc1ccc(-n2nnnc2-c2cccs2)cc1[N+](=O)[O-]	none (no result: ELG1 DNA repair)
O=C(CNc1ccc(F)cc1)N/N=C/c1c(O)ccc2ccccc12	HT1080-NT tox inconclusive, DT40 TDP1 CPT 10µM, HT1080 IDH1KD tx 10µM, DT40 TDP1 no CPT 9.2µM
CCOC(=O)c1c(N)sc2c(OCC)c(Br)ccc12	HT1080-NT tox inconclusive, DT40 TDP1 CPT inconclusive, HT1080 IDH1KD tx inconclusive, DT40 TDP1 no CPT inconclusive
O=C1CCC(C(=O)N2CCCC(C(=O)c3ccc4ccccc4c3)C2)=NN1 (stereo unspecified)	DT40 TDP1 CPT inconclusive, DT40 TDP1 no CPT inconclusive
O=C1c2ccccc2S(=O)(=O)N1CCS(=O)(=O)c1ccc(F)cc1	IL1B secr inh -76
Cc1nc(SCc2nc3ccccc3[nH]2)c2oc3cc(Br)ccc3c2n1	ELG1 DNA repair 18µM (no result: HT1080-NT tox, IL1B secr inh, DT40 TDP1 CPT, HT1080 IDH1KD tx, DT40 TDP1 no CPT)
Cc1csc(SCC(=O)NCC2Cc3cc(-c4cncnc4)ccc3O2)n1 (stereo unspecified)	none (no result: HT1080-NT tox, IL1B secr inh, ELG1 DNA repair, HT1080 IDH1KD tx)
Cc1oc(S(=O)(=O)N2CCCCC2)cc1NC(=O)Nc1ccccc1	DT40 TDP1 CPT inconclusive, DT40 TDP1 no CPT inconclusive
O=C(NNc1c([N+](=O)[O-])cc(C(F)(F)F)cc1[N+](=O)[O-])c1ccco1	HT1080-NT tox 21µM, ELG1 DNA repair 18µM, DT40 TDP1 CPT 26µM, HT1080 IDH1KD tx inconclusive, DT40 TDP1 no CPT 23µM
COc1ccc(/C(O)=C2/C(=O)C(=O)N(c3ccccn3)C2c2ccc(F)cc2)cc1 (stereo unspecified)	none
CCCC(=O)Nc1ccc(S(=O)(=O)N2CCC(c3nc4ccccc4[nH]3)CC2)cc1	ELG1 DNA repair inconclusive, DT40 TDP1 CPT inconclusive, DT40 TDP1 no CPT inconclusive
CC1CCCCN1S(=O)(=O)c1ccc(C(=O)Nc2nnc(-c3ccccn3)o2)cc1 (stereo unspecified)	ELG1 DNA repair inconclusive, DT40 TDP1 no CPT inconclusive
COc1cc(OC)cc(-c2c(-c3cccs3)c3cc(Br)ccc3n2C)c1	none
C[C@H](NC(=O)OC(C)(C)C)[C@@H](O)c1ccco1	none (no result: HT1080-NT tox, IL1B secr inh, ELG1 DNA repair, HT1080 IDH1KD tx)
Cc1cc(C(=O)N/N=C/c2c(C)[nH]n(-c3ccccc3)c2=O)n[nH]1	DT40 TDP1 CPT 21µM, DT40 TDP1 no CPT inconclusive
CCc1nc2c(sc3nc(N4CCOCC4)c4c(c32)CC(C)(C)OC4)c(=O)o1	none (no result: HT1080-NT tox, IL1B secr inh, DT40 TDP1 CPT, HT1080 IDH1KD tx, DT40 TDP1 no CPT)
Cc1cc(C(=O)N2CCCC(N3CCN(c4ccccc4C)CC3)C2)n(C)n1 (stereo unspecified)	DT40 TDP1 CPT inconclusive, DT40 TDP1 no CPT inconclusive
CCn1c(N2CCN(CC(=O)Nc3cccc(C)c3C)CC2)nc2ccccc21	ELG1 DNA repair inconclusive, DT40 TDP1 no CPT 21µM
